From paper PMC5913336, “True equilibrium measurement of transcription factor-DNA binding affinities using automated polarization microscopy”

What follows are sequences tested against T1, Hb (Drosophila melanogaster, UniProt P05084 225-364) (assay: FP; 33 mM phosphate pH 7.0, 90 mM NaCl, 0.01% Tween 20, 0.1 mM DTT, 0.5% agarose; room temperature). Conditions: tags: N-GST (pGEX-6P-1, kept); dsDNA, one strand shown.
T1 sequence: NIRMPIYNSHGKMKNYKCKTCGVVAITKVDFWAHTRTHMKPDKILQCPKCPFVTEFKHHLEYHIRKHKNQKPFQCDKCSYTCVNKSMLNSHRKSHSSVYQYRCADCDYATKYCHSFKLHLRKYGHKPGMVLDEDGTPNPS
In the case of ATTTTTTTAGGC, the binding signal is reported as 1.03 Kd / Kd of best base at the position.
For AGTTTGTTAGGC, the binding signal was 11.9 Kd / Kd of best base at the position.
For AGTTTTTGAGGC, the binding signal was 8.32 Kd / Kd of best base at the position.
AGTTTTCTAGGC was tested, and the binding signal was 15 Kd / Kd of best base at the position.
AGTTTTTTGGGC was tested, and the binding signal was 6.22 Kd / Kd of best base at the position.

These sequences were tested against T2, Hkb (Drosophila melanogaster, UniProt Q9VN10 181-296) in the same assay as above. Conditions: tags: N-GST (pGEX-6P-1, kept); dsDNA, one strand shown.
T2 sequence: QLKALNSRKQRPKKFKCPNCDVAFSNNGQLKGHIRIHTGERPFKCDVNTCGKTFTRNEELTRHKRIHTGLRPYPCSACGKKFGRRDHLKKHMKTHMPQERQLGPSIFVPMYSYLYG
AAGGGTCGTGAT was tested, and the binding signal was 116 Kd / Kd of best base at the position.
In the case of AAGAGGCGTGAT, the binding signal is reported as 8.29 Kd / Kd of best base at the position.
With AAGGGGAGTGAT the binding signal was 103 Kd / Kd of best base at the position.
In the case of GAGGGGCGTGAT, the binding signal is reported as 3 Kd / Kd of best base at the position.
With AATGGGCGTGAT the binding signal was 1.81 Kd / Kd of best base at the position.
With AGGGGGCGTGAT the binding signal was 5.34 Kd / Kd of best base at the position.
AAGGGGCTTGAT was tested, and the binding signal was 235 Kd / Kd of best base at the position.
For TAGGGGCGTGAT, the binding signal was 2.68 Kd / Kd of best base at the position.
Work on AAGGGGCGTGAT yielded a Kd of ~2.3 nM.
For AAGTGGCGTGAT, the binding signal was 155 Kd / Kd of best base at the position.
AAGGGGGGTGAT was tested, and the binding signal was 55.1 Kd / Kd of best base at the position.
With AAGGGGTGTGAT the binding signal was 277 Kd / Kd of best base at the position.
AACGGGCGTGAT was tested, and the binding signal was 16.2 Kd / Kd of best base at the position.
With AAGGGGCCTGAT the binding signal was 164 Kd / Kd of best base at the position.
With AAGGGGCGTGAA the binding signal was 2.74 Kd / Kd of best base at the position.
In the case of AAGGGGCGTCAT, the binding signal is reported as 134 Kd / Kd of best base at the position.
For AAGGGGCGTAAT, the binding signal was 130 Kd / Kd of best base at the position.
For ATGGGGCGTGAT, the binding signal was 2.01 Kd / Kd of best base at the position.
AAGCGGCGTGAT was tested, and the binding signal was 121 Kd / Kd of best base at the position.
For AAGGGGCGTGAC, the binding signal was 1.18 Kd / Kd of best base at the position.
With ACGGGGCGTGAT the binding signal was 2.33 Kd / Kd of best base at the position.
AAGGGGCATGAT was tested, and the binding signal was 318 Kd / Kd of best base at the position.
In the case of AAGGAGCGTGAT, the binding signal is reported as 52 Kd / Kd of best base at the position.
In the case of AAGGGGCGTGAG, the binding signal is reported as 1.09 Kd / Kd of best base at the position.
For AAGGGGCGAGAT, the binding signal was 75.8 Kd / Kd of best base at the position.
In the case of AAGGGCCGTGAT, the binding signal is reported as 107 Kd / Kd of best base at the position.
In the case of AAGGGACGTGAT, the binding signal is reported as 86.7 Kd / Kd of best base at the position.
With AAGGCGCGTGAT the binding signal was 108 Kd / Kd of best base at the position.
With AAGGGGCGTTAT the binding signal was 124 Kd / Kd of best base at the position.
AAGGTGCGTGAT was tested, and the binding signal was 62.2 Kd / Kd of best base at the position.
In the case of AAGGGGCGGGAT, the binding signal is reported as 85.9 Kd / Kd of best base at the position.
For CAGGGGCGTGAT, the binding signal was 6.48 Kd / Kd of best base at the position.
For AAGGGGCGTGTT, the binding signal was 150 Kd / Kd of best base at the position.
With AAGGGGCGTGCT the binding signal was 119 Kd / Kd of best base at the position.
With AAGGGGCGTGGT the binding signal was 127 Kd / Kd of best base at the position.
